HP1b chromo inh = HTS for Inhibitors of HP1-beta Chromodomain Interactions with Methylated Histone Tails. AlphaScreen HP1-beta / biotin-H3K9me3 peptide binding. Potency, µM (series often up to 114 µM), for inactives: top-dose activity change, negative = inhibition, actives largely listed as inhibitors. 390,000 compounds, 0.56% hits. AID 540317, 2011; note: nearly all actives have a fitted effect of over 70% in size
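HP1-beta protein (50 nM final) preincubated 30 min at room temperature with biotinylated H3(1-18)K9me3 peptide (50 nM) in PBS pH 7.4, 0.01% Tween-20, then compound added for 30 min. AlphaScreen streptavidin donor/nickel chelate acceptor beads (10 ug/mL final), 30 min dark, luminescence read.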
G9a inh = qHTS Assay for Inhibitors of Histone Lysine Methyltransferase G9a; Histone-lysine N-methyltransferase EHMT2 (Homo sapiens), Q96KQ7; G9a H3K9 monomethylation, AlphaScreen, 2 h; Potency, µM (highest dose often 102 µM), for inactives: top-dose activity, negative = inhibition, most hits filed as inhibitors; 350,000 compounds, 8.8% hits; AID 504332, 2011; note: % is set by controls: 0 for no effect and ±100 for the full control effect; nearly all actives have a fitted effect of over 75% in size
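G9a (20 nM) was preincubated 15 min with compound, then reacted 2 h at room temperature with 500 nM biotin-H3K9 peptide and 20 µM SAM. Monomethyl-H3K9 detected by AlphaScreen using anti-H3K9me1 antibody.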
JMJD2A Tudor = qHTS Assay for Inhibitors of JMJD2A-Tudor Domain. AlphaScreen JMJD2A-Tudor / H3K4me3 peptide binding. Lysine-specific demethylase 4A (Homo sapiens), O75164. 390,000 compounds, 4.4% hits. Potency, µM (highest dose often 114 µM), for the others: top-dose activity change, negative = inhibition, hits mostly inhibitors; note: % is set by controls: 0 for no effect and ±100 for the full control effect; nearly all actives have a fitted effect of over 50% in size
BAZ2B block = qHTS Assay for Inhibitors of BAZ2B | Bromodomain adjacent to zinc finger domain protein 2B (Homo sapiens), Q9UIF8 | AlphaScreen BAZ2B-H3K14Ac peptide displacement | Potency, µM (titrated, usually from 114 µM), inactives show at the highest dose activity change, negative = inhibition, hits mostly inhibitors | 360,000 compounds, 4.4% hits; note: % is set by controls: 0 for no effect and ±100 for the full control effect; nearly all actives have a fitted effect of over 60% in size
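Multi-concentration screen (max 110 uM) measuring displacement of acetylated histone H3 peptide from BAZ2B by AlphaScreen, using 50 nM protein, 50 nM peptide and 10 ug/mL streptavidin donor plus Ni-chelate acceptor beads.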
PLK1 PBD inh = qHTS for Inhibitors of PLK1-PDB (polo-like kinase 1 - polo-box domain): Primary Screen; Serine/threonine-protein kinase PLK1 (Homo sapiens), P53350; Plk1 PBD binding of FITC phosphopeptide, fluorescence polarization; Potency, µM, for the others: max response, negative = inhibition, actives largely listed as inhibitors; 360,000 compounds, 2.8% hits; AID 720504, 2013; note: series mostly up to about 57 µM; % is set by controls: 0 for no effect and ±100 for the full control effect; nearly all actives have a fitted effect of over 65% in size
Target sequence (P53350 whole entry, looked up, the tested form may be a part): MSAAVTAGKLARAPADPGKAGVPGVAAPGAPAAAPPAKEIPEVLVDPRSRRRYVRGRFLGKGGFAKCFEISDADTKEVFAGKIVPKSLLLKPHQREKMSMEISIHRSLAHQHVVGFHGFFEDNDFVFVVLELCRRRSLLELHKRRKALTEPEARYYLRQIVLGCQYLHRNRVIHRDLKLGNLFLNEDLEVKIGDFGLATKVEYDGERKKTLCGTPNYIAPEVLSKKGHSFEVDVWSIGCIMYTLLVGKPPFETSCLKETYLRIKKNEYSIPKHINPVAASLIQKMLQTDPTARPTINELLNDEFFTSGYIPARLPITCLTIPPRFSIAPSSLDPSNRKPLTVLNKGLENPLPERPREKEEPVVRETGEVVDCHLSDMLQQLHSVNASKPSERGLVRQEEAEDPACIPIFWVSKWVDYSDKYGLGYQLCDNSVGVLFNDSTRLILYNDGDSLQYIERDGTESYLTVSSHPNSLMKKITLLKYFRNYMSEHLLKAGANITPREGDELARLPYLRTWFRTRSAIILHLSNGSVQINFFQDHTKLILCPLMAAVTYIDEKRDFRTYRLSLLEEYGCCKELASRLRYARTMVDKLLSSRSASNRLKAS
Sfp inh = qHTS Assay for Inhibitors of Bacillus subtilis Sfp phosphopantetheinyl transferase (PPTase). Biochemical Sfp PPTase activity, qHTS. Potency, µM, without a hit: largest response in the series, negative = inhibition, actives largely listed as inhibitors. 310,000 compounds, 3.5% hits;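 note: the enzyme is Sfp with the accession as filed and its product quenches rhodamine fluorescence; 0% = enzyme reaction without inhibitor and -100% = no enzyme wells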
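Fluorescence-quenching assay: 15 nM Sfp-PPTase preincubated 15 min at room temperature with compound, then 5 uM rhodamine-CoA and 12.5 uM BHQ-2-labelled YbbR peptide added. Fluorescence (ex 525/em 598 nm) read at start and after 30 min; difference gives rate.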
* = called active by the depositor; ? = inconclusive; / = no result given; [ ] = remark or other dose. This is a sample that favours compounds with a hit; in the whole collection about 12% have one here. Calls come from the whole dose curve; as a rule, active = well fitted curve in the direction sought with a large enough effect; inconclusive = small, poorly fitted or top-dose-only effect, or another doubt; inactive = no such curve, though single readings can be large; an effect the other way counts as inactive or inconclusive. Potency is the fitted concentration of half-maximal effect.

SMILES | HP1b chromo inh | G9a inh | JMJD2A Tudor | BAZ2B block | PLK1 PBD inh | Sfp inh
Cc1nn(CC(=O)Nc2ccccc2F)c(=O)c2c(C)n(-c3ccc(Cl)cc3)nc12 | 18%[57 µM] | 6%[59 µM] | -15% | 6% | / | /
Cc1ccc(-c2nc3c4ccccc4n(Cc4cccc(Cl)c4)c(=O)n3n2)cc1 | -5% | 4%[59 µM] | -19% | -2% | / | /
Cc1cccc(Oc2ccc(NC(=O)c3ccccc3C(=O)O)cc2)c1C | 27% | ? | -21% | ? | -10% | 3%
CC(C)c1cc(-c2n[nH]c(=S)n2Cc2ccccc2)cs1 | 0% | ? | -27% | -12% | -12% | -4%
Cc1ccc(-n2c(Cc3cccc4ccccc34)n[nH]c2=S)c(C)c1 | 18% | ? | -35% | -35% | -16% | -1%
COCCNc1oc(-c2ccc(COc3ccc(OC)cc3)o2)nc1C#N | ? | -29%[59 µM] | ? | ? | / | /
O=C1C=C(NCc2ccc(Cl)cc2)CC(c2ccco2)C1 (stereo not given) | ? | 0%[59 µM] | ? | 50µM* | -9% | 6%
COc1cc(OC)cc(OC(=O)C2CCN(S(=O)(=O)c3ccc(OC)c(OC)c3)CC2)c1 | 46% | ? | -15% | -19% | 0% | /
COc1cc(N=Nc2ccccc2C(=O)O)ccc1O | 14% | 50µM* | -7% | -34% | -1% | -25%
CC(=O)c1ccccc1C(=O)N1CCC(CCC(=O)NCc2ccc(F)cc2)CC1 | / | / | / | / | -5% | /
COC(=O)c1scc(-c2ccc(C)cc2)c1S(=O)(=O)Nc1cc(OC)c(OC)c(OC)c1 | -8% | 0%[59 µM] | -30% | -25% | / | /
Cc1ccc(S(=O)(=O)N/N=C/c2ccc(O)cc2O)cc1[N+](=O)[O-] | -3% | 45µM* | -27% | 2% | ? | 50µM*
Cc1ccc(S(=O)(=O)CC(=O)N2CCN(c3nc4c(F)cccc4s3)CC2)cc1 | 26% | -17%[59 µM] | -14% | -12% | / | /
C=CCNc1nc(-c2c(C)nc3sccn23)cs1 | 18% | 28µM* | -30% | -11% | -17% | -16%
Cc1cc(OCC(O)CN2CCN(C)CC2)ccc1C(C)C (stereo not given) | 12% | 89µM* | -16% | -2% | 0% | 14%
CC(=O)Nc1ccc(SCC(=O)c2cc(C)n(-c3ccccc3F)c2C)cc1 | -30% | ? | ? | 45µM* | 19µM* | ?
O=S(=O)(Nc1nccs1)c1ccc(Br)cc1 | -13% | 2% | -8% | -25% | ? | 27%
CCC(=O)N1CCCN(S(=O)(=O)c2ccc(C)cc2)C1c1ccc(OC)cc1 (stereo not given) | 7% | -5% | -8% | -24% | -9% | 6%
COC(=O)C1=C(C(=O)OC)[C@@H]2N(C)c3ccccc3[C@@]23C[C@@H](C(=O)OC)N(S(=O)(=O)c2ccc([N+](=O)[O-])cc2)C3=N1 | / | / | / | / | / | -12%
C[C@@H](O)C1NC(=O)[C@H](CCCCN)NC(=O)c2cc([N+](=O)[O-])cc(F)c2NCCCC[C@@H](C(N)=O)NC1=O (stereo not given in full) | 18% | ? | -24% | -27% | -4% | -1%
NC(=O)c1ccc(NC(=O)COC(=O)/C=C/c2ccc3c(c2)OCO3)cc1 | 1% | -4% | -17%[11.4 µM] | -14% | 27µM* | -9%
CCN(CC)c1ccc(/C=N/n2c(=S)[nH]nc(C)c2=O)cc1 | 7% | -42% | -27% | -4% | -10% | 79µM*
CCOC(=O)CSc1nc2cc(OC)c(OC)cc2cc1C#N | 25%[57 µM] | / | -9%[57.1 µM] | / | / | /
CCCCC(=O)NC(=S)NNC(=O)c1ccc(OC)cc1 | 36% | 3%[12.7 µM] | -1% | 4% | -2% | 1%
O=C(O)c1ccc2[nH]c3c(c2c1)CCCC3 | 9% | -4%[59 µM] | -15% | -10% | -7% | 21%
SMILES | HP1b chromo inh | G9a inh | JMJD2A Tudor | BAZ2B block | PLK1 PBD inh | Sfp inh
COc1cc(/C=C2\C(=N)N3N=C(S(C)(=O)=O)SC3=NC2=O)cc(OC)c1OCCOc1ccc(C)cc1 | -6% | -24% | ? | ? | 21µM* | -8%
CC1CN(C2CCN(C(=O)c3ccccc3Cl)CC2)CC(C)O1 (stereo not given) | ? | ? | 35µM* | ? | -4% | -14%
COc1ccc(NC(=O)CS(=O)c2cccc(C(F)(F)F)c2)cc1 (stereo not given) | 24% | / | -22% | -1% | -3% | -3%
CCOC(=O)c1c(-c2ccccc2)csc1NC(=O)CCN1CCOCC1 | ? | ? | 2µM* | 50µM* | -2% | 50µM*
O=C(CNC(=O)c1ccc(Cl)cc1)OCc1cc(=O)n2ccsc2n1 | 24% | 6%[59 µM] | -3% | 1% | / | /
C=CCN(Cc1ccc(Cl)s1)C(=O)c1ccc(F)c(S(=O)(=O)N2CCOCC2)c1 | 21% | / | -8% | / | -3% | /
Cc1ccc(-c2c(C#N)c(N)nc3c2CCCCCC3)o1 | 20% | -37%[59 µM] | -8% | 4% | -9% | 3%
CC(=O)Nc1ccccc1NS(=O)(=O)c1ccccc1NO | 1% | / | -21% | / | / | /
Nc1nonc1-n1nnc(C(=O)N/N=C/c2ccc(O)cc2)c1CN1CCCCCC1 | 12% | / | ? | / | ? | /
N#Cc1ccc(C(=O)OCC(=O)NC2CCCC2)cc1 | 32% | 45µM* | -3% | 5% | -1% | 17%
O=C(NNc1ccccc1)C(=O)NNS(=O)(=O)c1ccc([N+](=O)[O-])cc1 | 11% | 6.3µM* | 3.2µM* | -27% | -5% | 14%
C#CCOCCOCCOCCNc1nc(N2CCN(C(=O)[C@H]([C@@H](C)CC)n3cc(CCCN=C(N)N)nn3)CC2)nc(N2CCN(C(=O)[C@H](C)n3cc(CCCN=C(N)N)nn3)CC2)n1 | 19% | 40µM* | -31% | ? | -1% | 4%
Cc1ccc(C)c(NS(=O)(=O)c2ccc3oc(=O)c4ncn(C)c4c3c2)c1 | -6% | -15%[59 µM] | -12% | -12% | / | /
O=C(Oc1c(Cl)cc(Cl)c2cccnc12)c1cccc([N+](=O)[O-])c1 | -18% | ? | ? | 28µM* | -20% | 6%
CCOC(=O)c1ccc(N2C(=O)C=CC2=O)cc1 | 20µM* | ? | 22µM* | ? | 3.8µM* | 3.5µM*

Compound activity as filed in PubChem.
